# Test results reported in ChEMBL document CHEMBL1961873, “Compounds: GSK PKIS; Assays: Nanosyn kinase panel” (2012).
# Key:
# [1] = target: Protein kinase C gamma type (Homo sapiens) (UniProt P05129); conditions: at 1 µM;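 further: each value is an averaged percent inhibition of the enzyme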
# [2] = target: T1, Protein kinase C iota type (Homo sapiens) (UniProt P41743); conditions: at 0.1 µM
# T1 sequence (whole entry): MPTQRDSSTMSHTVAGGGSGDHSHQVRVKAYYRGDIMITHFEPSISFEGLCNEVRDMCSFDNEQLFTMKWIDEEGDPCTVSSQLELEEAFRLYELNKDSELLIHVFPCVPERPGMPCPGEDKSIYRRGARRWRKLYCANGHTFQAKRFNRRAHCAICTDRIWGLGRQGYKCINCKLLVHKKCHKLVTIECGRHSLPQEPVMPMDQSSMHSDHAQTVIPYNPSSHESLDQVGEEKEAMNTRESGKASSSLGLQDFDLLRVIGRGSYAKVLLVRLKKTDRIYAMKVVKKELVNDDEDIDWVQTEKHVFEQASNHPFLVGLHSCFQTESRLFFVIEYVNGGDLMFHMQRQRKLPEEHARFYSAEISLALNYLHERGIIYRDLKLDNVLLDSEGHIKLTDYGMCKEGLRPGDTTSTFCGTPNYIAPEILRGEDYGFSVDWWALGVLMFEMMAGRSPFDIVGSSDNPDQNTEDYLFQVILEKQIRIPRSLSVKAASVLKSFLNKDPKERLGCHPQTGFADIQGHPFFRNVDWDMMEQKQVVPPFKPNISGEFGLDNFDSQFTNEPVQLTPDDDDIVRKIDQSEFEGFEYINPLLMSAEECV
# [3] = target: T1, Protein kinase C iota type (Homo sapiens); conditions: at 1 µM
# [4] = target: Protein kinase C theta type (Homo sapiens) (UniProt Q04759); conditions: at 0.1 µM
# [5] = target: Protein kinase C theta type (Homo sapiens) (UniProt Q04759); conditions: at 1 µM
# [6] = target: Protein kinase C beta type (Homo sapiens) (UniProt P05771); conditions: at 0.1 µM
# [7] = target: Protein kinase C beta type (Homo sapiens) (UniProt P05771); conditions: at 1 µM
# [8] = target: T2, Serine/threonine-protein kinase D1 (Homo sapiens) (UniProt Q15139); conditions: at 0.1 µM
# T2 sequence (whole entry): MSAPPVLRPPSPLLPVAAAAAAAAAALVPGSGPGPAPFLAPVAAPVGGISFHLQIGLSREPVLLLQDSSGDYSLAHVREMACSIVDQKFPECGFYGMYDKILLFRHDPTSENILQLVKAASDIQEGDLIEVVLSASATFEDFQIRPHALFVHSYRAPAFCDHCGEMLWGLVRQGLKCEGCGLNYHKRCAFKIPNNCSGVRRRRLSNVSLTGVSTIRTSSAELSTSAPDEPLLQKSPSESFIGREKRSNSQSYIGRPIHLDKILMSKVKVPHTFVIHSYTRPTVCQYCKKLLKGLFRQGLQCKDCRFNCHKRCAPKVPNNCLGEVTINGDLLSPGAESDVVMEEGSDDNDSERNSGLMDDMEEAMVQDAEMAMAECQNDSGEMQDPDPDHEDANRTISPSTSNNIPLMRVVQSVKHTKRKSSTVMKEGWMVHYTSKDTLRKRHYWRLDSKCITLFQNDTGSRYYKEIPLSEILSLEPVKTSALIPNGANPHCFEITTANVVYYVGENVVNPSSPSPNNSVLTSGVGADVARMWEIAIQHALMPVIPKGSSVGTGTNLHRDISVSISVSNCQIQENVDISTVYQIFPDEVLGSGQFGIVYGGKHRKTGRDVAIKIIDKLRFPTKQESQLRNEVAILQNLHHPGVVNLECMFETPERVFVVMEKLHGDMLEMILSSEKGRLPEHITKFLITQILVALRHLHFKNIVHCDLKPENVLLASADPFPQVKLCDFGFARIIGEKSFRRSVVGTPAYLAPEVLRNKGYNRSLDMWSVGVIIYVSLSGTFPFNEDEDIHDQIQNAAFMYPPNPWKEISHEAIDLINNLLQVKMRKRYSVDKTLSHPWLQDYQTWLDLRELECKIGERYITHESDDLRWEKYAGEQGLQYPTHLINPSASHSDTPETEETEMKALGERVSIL
# [9] = target: T2, Serine/threonine-protein kinase D1 (Homo sapiens); conditions: at 1 µM
# [10] = target: T3, Serine/threonine-protein kinase D2 (Homo sapiens) (UniProt Q9BZL6); conditions: at 0.1 µM
# T3 sequence (whole entry): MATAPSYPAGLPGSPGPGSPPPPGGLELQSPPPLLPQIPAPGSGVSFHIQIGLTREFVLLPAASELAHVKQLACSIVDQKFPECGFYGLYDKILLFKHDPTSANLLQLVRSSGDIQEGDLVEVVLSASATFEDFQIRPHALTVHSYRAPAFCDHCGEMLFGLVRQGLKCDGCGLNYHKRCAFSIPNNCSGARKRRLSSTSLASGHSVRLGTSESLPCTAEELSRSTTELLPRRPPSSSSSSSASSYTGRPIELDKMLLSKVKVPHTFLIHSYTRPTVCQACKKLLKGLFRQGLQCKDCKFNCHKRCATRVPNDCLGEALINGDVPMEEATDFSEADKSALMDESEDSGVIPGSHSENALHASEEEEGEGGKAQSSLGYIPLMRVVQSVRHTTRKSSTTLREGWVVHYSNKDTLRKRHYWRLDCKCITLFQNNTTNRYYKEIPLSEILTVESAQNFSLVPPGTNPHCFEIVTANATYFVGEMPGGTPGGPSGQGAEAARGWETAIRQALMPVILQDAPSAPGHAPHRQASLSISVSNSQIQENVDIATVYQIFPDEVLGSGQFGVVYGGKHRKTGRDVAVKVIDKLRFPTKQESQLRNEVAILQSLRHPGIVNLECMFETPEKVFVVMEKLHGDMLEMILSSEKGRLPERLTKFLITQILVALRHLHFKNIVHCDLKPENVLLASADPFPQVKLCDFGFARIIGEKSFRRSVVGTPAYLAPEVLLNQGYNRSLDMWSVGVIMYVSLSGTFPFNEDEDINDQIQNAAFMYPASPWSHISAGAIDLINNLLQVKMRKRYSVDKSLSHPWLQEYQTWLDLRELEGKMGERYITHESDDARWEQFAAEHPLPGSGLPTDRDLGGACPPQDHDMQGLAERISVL
# [11] = target: T3, Serine/threonine-protein kinase D2 (Homo sapiens); conditions: at 1 µM
# [12] = target: T4, Serine/threonine-protein kinase D3 (Homo sapiens) (UniProt O94806); conditions: at 0.1 µM
# T4 sequence (whole entry): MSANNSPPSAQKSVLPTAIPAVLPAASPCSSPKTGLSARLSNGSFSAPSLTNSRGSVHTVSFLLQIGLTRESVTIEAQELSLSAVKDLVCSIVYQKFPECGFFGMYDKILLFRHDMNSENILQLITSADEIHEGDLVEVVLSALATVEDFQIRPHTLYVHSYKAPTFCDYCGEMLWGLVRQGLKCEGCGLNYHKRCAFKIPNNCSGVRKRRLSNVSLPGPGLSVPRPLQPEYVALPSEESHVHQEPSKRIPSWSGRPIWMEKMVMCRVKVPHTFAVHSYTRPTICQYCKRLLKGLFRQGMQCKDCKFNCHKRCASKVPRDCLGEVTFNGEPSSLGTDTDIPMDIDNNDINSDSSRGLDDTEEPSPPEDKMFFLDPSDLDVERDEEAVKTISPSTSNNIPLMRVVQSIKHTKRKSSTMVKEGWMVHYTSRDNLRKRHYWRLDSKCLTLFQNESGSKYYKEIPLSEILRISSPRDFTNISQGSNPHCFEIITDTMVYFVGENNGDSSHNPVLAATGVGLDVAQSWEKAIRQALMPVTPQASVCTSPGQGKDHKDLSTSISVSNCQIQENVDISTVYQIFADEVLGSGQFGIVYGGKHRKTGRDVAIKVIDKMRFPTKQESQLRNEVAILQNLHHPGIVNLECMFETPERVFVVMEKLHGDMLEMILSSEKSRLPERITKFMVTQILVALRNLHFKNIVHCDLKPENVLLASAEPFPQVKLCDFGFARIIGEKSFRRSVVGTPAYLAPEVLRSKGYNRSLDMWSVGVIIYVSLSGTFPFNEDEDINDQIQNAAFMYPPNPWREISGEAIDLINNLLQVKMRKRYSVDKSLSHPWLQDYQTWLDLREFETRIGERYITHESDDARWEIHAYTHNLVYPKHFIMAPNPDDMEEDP
# [13] = target: T4, Serine/threonine-protein kinase D3 (Homo sapiens); conditions: at 1 µM
# [14] = target: T5, cGMP-dependent protein kinase 1 (Homo sapiens) (UniProt Q13976); conditions: at 0.1 µM
# T5 sequence (whole entry): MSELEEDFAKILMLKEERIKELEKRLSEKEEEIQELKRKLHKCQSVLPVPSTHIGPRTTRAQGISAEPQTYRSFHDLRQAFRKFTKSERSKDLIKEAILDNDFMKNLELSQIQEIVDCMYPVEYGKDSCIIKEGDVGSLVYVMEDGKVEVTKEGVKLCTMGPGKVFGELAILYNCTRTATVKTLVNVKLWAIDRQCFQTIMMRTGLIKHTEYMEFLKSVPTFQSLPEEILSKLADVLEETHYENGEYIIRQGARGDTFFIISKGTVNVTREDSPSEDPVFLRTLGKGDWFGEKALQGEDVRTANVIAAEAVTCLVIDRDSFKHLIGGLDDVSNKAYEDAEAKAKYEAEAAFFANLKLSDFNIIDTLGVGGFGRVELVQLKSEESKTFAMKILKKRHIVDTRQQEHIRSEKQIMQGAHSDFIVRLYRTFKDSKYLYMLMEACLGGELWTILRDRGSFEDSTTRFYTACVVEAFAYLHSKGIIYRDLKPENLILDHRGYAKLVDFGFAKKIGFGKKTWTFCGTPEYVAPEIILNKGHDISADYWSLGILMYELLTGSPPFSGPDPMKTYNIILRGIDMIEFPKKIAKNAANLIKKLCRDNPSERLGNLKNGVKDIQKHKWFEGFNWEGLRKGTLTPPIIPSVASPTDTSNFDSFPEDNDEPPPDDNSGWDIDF
# [15] = target: T5, cGMP-dependent protein kinase 1 (Homo sapiens); conditions: at 1 µM
# [16] = target: T6, cGMP-dependent protein kinase 2 (Homo sapiens) (UniProt Q13237); conditions: at 0.1 µM
# T6 sequence (whole entry): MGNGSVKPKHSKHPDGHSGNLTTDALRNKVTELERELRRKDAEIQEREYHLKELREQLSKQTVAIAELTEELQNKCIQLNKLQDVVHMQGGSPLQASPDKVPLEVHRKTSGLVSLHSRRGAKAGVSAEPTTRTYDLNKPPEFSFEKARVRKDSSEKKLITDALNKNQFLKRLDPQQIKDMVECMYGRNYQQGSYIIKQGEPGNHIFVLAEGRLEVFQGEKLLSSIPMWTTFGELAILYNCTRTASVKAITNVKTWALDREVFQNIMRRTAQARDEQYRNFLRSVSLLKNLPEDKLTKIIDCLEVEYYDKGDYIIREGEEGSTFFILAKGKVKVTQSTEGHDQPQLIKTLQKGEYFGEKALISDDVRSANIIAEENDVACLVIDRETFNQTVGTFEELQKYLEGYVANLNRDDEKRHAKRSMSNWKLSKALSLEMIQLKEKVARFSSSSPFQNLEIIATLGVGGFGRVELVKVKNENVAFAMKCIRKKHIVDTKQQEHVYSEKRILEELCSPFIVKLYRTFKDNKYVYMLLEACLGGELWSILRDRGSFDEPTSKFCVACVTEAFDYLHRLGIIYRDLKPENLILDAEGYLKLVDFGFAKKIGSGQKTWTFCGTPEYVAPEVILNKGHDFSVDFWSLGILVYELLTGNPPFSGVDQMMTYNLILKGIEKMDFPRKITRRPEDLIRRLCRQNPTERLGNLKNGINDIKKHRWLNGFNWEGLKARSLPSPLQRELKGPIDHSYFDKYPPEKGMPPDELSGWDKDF
# [17] = target: T6, cGMP-dependent protein kinase 2 (Homo sapiens); conditions: at 1 µM
# [18] = target: T7, cAMP-dependent protein kinase catalytic subunit PRKX (Homo sapiens) (UniProt P51817); conditions: at 0.1 µM
# T7 sequence (whole entry): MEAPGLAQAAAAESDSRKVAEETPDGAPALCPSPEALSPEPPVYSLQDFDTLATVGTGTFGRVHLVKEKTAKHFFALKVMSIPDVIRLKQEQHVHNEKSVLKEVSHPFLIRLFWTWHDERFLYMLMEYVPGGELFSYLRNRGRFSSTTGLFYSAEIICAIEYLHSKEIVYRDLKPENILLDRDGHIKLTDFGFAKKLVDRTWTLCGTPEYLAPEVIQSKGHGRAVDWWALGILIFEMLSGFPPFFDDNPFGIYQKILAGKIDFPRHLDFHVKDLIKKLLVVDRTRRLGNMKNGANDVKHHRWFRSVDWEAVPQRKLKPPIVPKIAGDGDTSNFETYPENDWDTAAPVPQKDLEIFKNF
# [19] = target: T7, cAMP-dependent protein kinase catalytic subunit PRKX (Homo sapiens); conditions: at 1 µM
# [20] = target: Rho-associated protein kinase 1 (Homo sapiens) (UniProt Q13464); conditions: at 0.1 µM;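 further: values are mean percent inhibition of ROCK1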
# Chain of Rho-associated protein kinase 1 (Homo sapiens) (Q13464 2-1354 limits assumed): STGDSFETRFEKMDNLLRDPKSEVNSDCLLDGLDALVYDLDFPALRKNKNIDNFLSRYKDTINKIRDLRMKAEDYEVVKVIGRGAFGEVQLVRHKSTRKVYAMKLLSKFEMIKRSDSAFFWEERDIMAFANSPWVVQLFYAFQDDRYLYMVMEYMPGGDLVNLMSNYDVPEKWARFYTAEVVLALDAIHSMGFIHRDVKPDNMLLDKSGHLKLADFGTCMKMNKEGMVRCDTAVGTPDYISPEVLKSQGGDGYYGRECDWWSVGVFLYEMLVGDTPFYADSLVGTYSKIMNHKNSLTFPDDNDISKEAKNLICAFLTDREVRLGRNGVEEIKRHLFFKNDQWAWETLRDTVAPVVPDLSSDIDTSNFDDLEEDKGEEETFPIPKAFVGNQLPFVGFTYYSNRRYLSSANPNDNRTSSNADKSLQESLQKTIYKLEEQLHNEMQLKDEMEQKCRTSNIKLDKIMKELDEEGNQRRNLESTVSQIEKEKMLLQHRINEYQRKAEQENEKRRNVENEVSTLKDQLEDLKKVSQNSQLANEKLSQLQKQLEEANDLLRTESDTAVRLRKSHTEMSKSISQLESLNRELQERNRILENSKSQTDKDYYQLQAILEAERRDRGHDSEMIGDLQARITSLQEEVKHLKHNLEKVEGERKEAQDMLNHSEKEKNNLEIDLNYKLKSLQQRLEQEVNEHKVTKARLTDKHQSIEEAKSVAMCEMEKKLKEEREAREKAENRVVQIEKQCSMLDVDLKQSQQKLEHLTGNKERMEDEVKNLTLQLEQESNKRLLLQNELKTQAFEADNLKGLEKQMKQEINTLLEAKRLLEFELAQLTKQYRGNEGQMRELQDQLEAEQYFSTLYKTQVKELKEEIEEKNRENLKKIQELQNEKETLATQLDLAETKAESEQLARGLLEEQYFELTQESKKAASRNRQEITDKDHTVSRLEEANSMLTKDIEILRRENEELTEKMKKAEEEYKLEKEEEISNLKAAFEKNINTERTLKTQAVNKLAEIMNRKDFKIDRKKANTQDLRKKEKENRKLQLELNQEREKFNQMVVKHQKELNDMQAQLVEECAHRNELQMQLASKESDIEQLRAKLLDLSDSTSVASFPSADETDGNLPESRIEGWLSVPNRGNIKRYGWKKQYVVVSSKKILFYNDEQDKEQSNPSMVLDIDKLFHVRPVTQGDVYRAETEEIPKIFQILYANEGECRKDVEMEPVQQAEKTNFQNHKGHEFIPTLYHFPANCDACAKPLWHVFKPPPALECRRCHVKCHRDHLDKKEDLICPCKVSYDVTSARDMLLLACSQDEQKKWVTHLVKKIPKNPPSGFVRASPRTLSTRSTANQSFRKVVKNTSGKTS
# Chain of Protein kinase C theta type (Homo sapiens) (Q04759 whole entry, looked up): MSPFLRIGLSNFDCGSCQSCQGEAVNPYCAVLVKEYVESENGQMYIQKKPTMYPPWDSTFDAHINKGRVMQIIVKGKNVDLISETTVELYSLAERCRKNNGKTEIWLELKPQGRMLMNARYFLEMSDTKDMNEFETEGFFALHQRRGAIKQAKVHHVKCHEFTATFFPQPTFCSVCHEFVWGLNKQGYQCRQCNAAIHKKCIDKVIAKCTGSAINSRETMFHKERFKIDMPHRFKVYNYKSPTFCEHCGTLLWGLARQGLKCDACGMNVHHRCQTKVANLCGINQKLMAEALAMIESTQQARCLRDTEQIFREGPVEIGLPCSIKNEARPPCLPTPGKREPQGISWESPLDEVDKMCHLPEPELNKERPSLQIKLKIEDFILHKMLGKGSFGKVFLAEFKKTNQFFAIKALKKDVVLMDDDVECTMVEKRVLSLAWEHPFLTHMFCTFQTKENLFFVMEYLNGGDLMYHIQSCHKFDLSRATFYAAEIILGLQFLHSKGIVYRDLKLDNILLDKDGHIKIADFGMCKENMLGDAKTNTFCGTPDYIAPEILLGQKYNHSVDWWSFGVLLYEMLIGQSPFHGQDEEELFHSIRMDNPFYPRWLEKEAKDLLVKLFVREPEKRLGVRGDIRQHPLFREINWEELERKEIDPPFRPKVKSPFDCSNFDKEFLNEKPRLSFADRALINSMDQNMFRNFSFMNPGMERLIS
# Chain of Protein kinase C beta type (Homo sapiens) (P05771 2-671 limits assumed): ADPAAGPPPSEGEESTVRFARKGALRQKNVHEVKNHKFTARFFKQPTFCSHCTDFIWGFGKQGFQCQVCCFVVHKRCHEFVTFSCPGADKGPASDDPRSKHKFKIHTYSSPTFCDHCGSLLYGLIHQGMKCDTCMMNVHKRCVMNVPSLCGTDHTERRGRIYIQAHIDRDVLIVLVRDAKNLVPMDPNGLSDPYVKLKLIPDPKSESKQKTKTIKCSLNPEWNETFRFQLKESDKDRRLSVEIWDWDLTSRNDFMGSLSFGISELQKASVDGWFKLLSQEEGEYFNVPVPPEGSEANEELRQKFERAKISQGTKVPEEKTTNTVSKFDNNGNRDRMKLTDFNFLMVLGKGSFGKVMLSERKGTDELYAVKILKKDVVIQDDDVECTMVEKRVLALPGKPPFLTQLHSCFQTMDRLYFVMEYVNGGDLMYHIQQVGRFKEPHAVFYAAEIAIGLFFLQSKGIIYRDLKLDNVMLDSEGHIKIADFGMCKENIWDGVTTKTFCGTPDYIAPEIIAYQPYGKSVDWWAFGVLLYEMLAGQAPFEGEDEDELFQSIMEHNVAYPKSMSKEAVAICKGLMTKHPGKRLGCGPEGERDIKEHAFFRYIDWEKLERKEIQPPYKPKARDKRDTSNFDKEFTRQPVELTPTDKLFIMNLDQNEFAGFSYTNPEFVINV
Compound,inhibition [1] [%],inhibition [2] [%],inhibition [3] [%],inhibition [4] [%],inhibition [5] [%],inhibition [6] [%],inhibition [7] [%],inhibition [8] [%],inhibition [9] [%],inhibition [10] [%],inhibition [11] [%],inhibition [12] [%],inhibition [13] [%],inhibition [14] [%],inhibition [15] [%],inhibition [16] [%],inhibition [17] [%],inhibition [18] [%],inhibition [19] [%],inhibition [20] [%]
CS(=O)(=O)Nc1ccc(N/C=C2\C(=O)Nc3ccccc32)cc1,0.03,-1.38,-0.98,-1.09,-0.74,-1.02,-0.85,-2.24,3.18,-0.04,2.63,-1.78,-0.06,-1.67,-1.49,-0.94,3.29,-0.88,0.66,-0.53
CN1CCC(C(=O)Nc2n[nH]c3nnc(-c4ccccc4)cc23)CC1,5.3,2.28,0.85,2.64,3.84,1.32,1.6,5.4,6.32,4.78,6.42,4.65,5.47,3.6,5.14,2.49,4.4,3.15,6.09,7.45
COc1ccc(-c2coc3ncnc(N)c23)cc1,3.98,1.44,3.36,1.7,1.28,1.62,2.4,4.27,6.99,4.87,6.47,4.56,7.56,2.84,3.68,2.51,3.93,1.76,1.11,3.01
